This is part of a sample that, as a whole, favours compounds with a hit. Of some 83,000 tested, about 20% had one in any assay.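 A percent growth of 40 corresponds to 60% growth inhibition; 0 means no net growth; -100 means all cells died. Active threshold: below 10.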 A number with no mark means an inactive call. Calls of active or inactive are those of the source.

The assay deals with SW-620 colon. In words: NCI-60 one-dose screen, 48 h (100 = growth as untreated, 0 = no growth, -100 = all killed). Conditions: 10 µM unless noted. Here is the method:
Growth inhibition of the SW-620 human tumor cell line is measured as a screen for anti-cancer activity. Cells are grown in 96 well plates and exposed to the test compound for 48 hours. Compounds are tested at a single concentration, which is 10^-5 M for most compounds. The reported endpoint is percent growth (GI% or GIPRCNT), where numbers from 0 - 100% represent growth inhibition, and numbers from -100% - 0 represent cell death. For example, a value of 40 represents 60% growth inhibition. A value of 0 means no net growth occurred over the course of the experiment. A value of -40 indicates 40% of cells at the beginning of the experiment died by the end of the experiment. A value of -100 means all cells are dead at the end of the experiment.
NCI-60 Human Tumor Cell Lines Screen was performed using the standard one-dose NCI protocol, which is described in more detail at https://dtp.cancer.gov/discovery_development/nci-60/default.htm.
Compounds with GIPRCNT values below 10 were considered active. Activity score was based on GIPRCNT using the following formula: […]
Score is 0 for GIPRCNT values of 100 or above, 50 for GIPRCNT values of 0, and 100 for GIPRCNT values of -100.
Take `Cn1c(O)c(C(/C=C/c2ccccc2)=Nc2ccccc2N)c(=O)n(C)c1=O`: the growth is 106%.
Then `CCc1ccc(CCC(=O)Nc2ncc(Cc3ccc(Cl)cc3)s2)o1`, with 18.6%; and `COc1cc(C#Cc2ccc(=O)oc2C#Cc2ccccc2)cc(OC)c1OC`, with 8.07% (active); and `CN(C)c1ccc(/C=C/C(=O)c2ccc(Nc3nc(Nc4ccc(F)cc4)nc(Nc4ccc(Cl)cc4)n3)cc2)cc1`, with 92.3%.
On to `O=C(N=Nc1c(O)[nH]c2ccccc12)Nc1ccc(Cl)cc1`, for which the growth is 90.3%.
With `COc1cc2c(/C=C3\C(=O)Nc4ccccc43)c(C(=O)O)[nH]c2cc1C` the figure was 120%.
Then `CCCCCCC(CCCC)COC(=O)c1ccc(Cl)cc1` (stereo not given), with 109%; and `c1ccc(CNc2ccc3nc(CCC4CCCCC4)[nH]c3c2)cc1`, with 67.8%.
Then `Cn1cc(-c2nc(-c3c[nH]c4ccncc34)cs2)c2cc(Br)ccc21`, with -71.8% (active).
For `CCOC(=O)C1CCN(c2ccc(N3C[C@@H](CNCc4ccc(C(=N)N)cc4)OC3=O)cc2)CC1`, the growth was 97.1%.
Then `O=C1OCC2=C1C(c1cccc(C(F)(F)F)c1)c1cc3c(cc1N2CCO)OCO3` (stereo not given), with 23.3%; and `Cc1cc(C(=O)Nc2cc(Nc3ncccc3-c3ncnc4nc[nH]c34)ccc2F)cc(C(F)(F)F)c1`, with 33.9%.
Then `Cc1cccc(NC(=O)CSc2nc3ccc([N+](=O)[O-])cc3[nH]2)c1`, with 97.9%; and `COc1ccc2[nH]cc(-c3nc(-c4cn(C)c5ccncc45)cs3)c2c1`, with -56.9% (active).
With `COc1ccc2c(c1)c(-c1cc(-c3cn(C)c4ccc(OC)cc34)on1)cn2C` the figure was 91.8%; with `CCCCCCC(=O)Nc1ncc(Cc2ccc(C)cc2)s1`, 22.4%; with `CCCCCCCCn1ccc2cc(NC(=O)Cn3cc(CN4CCOCC4)nn3)ccc21`, 97.4%.
For `C/C(=C(\c1ccc(OCCN2CCCCCC2)cc1)c1ccc(OC(=O)Cc2ccccc2)cc1)c1ccc(Cl)cc1`, the growth was -34.7% (active).
With `O=C(Nc1nc(C(=O)N2CCN(C(c3ccccc3)c3ccccc3)CC2)cs1)c1ccc(NC2CCCCC2)c([N+](=O)[O-])c1` the figure was 91.4%.
Then `Cc1c(N2CN3C[C@H](C)N4CN(c5c(C)n(C)n(-c6ccccc6)c5=O)CN5C[C@@H](C)N(C2)C3C54)c(=O)n(-c2ccccc2)n1C` (stereo not given in full), with 103%; and `CCOC(=O)NN1CC(O)=C(c2nc(-c3ccc(Br)cc3)cs2)C1=N`, with 107%.
In the case of `CCCCCn1sc(=O)n(Cc2ccc(CNC(=O)OCc3ccc4c(Cl)cc(Cl)c(O)c4n3)cc2)c1=O`, the growth was 58.4%.
Then `Nc1c(C(=O)Nc2ccccn2)sc2nc3c(cc12)C(O)CCC3` (stereo not given), with 21.8%; and `O=C1NC(=C(Cl)Cl)/C(=N/S(=O)(=O)NCCc2c[nH]c3ccccc23)N1`, with 54.3%.
On to `CCCCCCCCCCCCCCCCCCOc1ccccc1CC(=O)OCC[N+]1(C)CCOCC1`, for which the growth is 77.1%.
In the case of `Cn1c(=O)c2c(c3ccccc31)OC(N)=C(C#N)C21C(=O)c2ccccc2C1=O`, the growth was 82.3%.
With `Cc1cc2nc(-c3c(-c4ccc(F)cc4)nc4sccn34)[nH]c2cc1C` the figure was 108%; with `COc1ccc(C(O)c2cc3c(N)c(C(=O)Nc4cccc(Cl)c4)sc3nc2C)cc1` (stereo not given), 27.1%; with `Cn1cc(-c2ccc3cc(-c4ccc(CC(=O)Nc5cc(C(C)(C)C)on5)cc4)cnc3c2)cn1`, 12.8%.
Then `Clc1nccc2c(-c3csc(-c4c[nH]c5ccccc45)n3)c[nH]c12`, with 7.87% (active).
Then `CNCc1cccc2c1OCCOCCN(C)C(=O)CN(C)S(=O)(=O)c1ccc(cc1)-c1cnc(N)c(n1)C(=O)N2`, with -4.13% (active); and `O=C(Nc1cccc(NC(=O)C2CCCCC2)c1)c1ccccn1`, with 115%.
As for `Cc1cc2oc(=O)cc(CP(=O)(O)O)c2cc1O`, the growth is 91.3%.
With `N#CCC1=NC(c2cccs2)=Nc2ccccc2S1` the figure was 97.8%; with `CCNC(=O)Oc1ccc(/C(=C(/C)Cc2ccc(OC)cc2)c2ccc(OCCN3CCCC3)cc2)cc1`, 81.4%.
With `O=C(OC[C@@H]1CO1)c1cccc2c(=O)c3ccccc3[nH]c12`, the growth was -24.7% (active).
Take `COc1ccc2c(c1)c(-c1nonc1-c1c[nH]c3ccc(Br)cc13)cn2C`: the growth is 33.7%.
With `O=C(Nc1ccc(F)cc1)Nc1ccccc1CNc1nc(Nc2ccc(OCCN3CCCC3)cc2)ncc1Cl` the figure was 27.8%; with `O=C(CCl)Nc1ccc2c(Nc3cc(O)ccc3Cl)ncnc2c1`, -60.6% (active); with `CCC/C(=N\NC(N)=O)C(OC)OC`, 110%.

For the origin of these results see PubChem BioAssay (NCI).
